Test results reported in PubChem BioAssay (Tox21).
Records with an inconclusive call do not appear. Entries that show only a call come without a potency. Activity calls are given as the source filed them. Calls follow the shape of the full dose curve.

Molecular target: Peroxisome proliferator-activated receptor gamma (Homo sapiens) (UniProt P37231)
Test: qHTS assay to identify small molecule antagonists of the peroxisome proliferator-activated receptor gamma (PPARg) signaling pathway (AID 743191); also: nearly all actives have a fitted effect of over 30% in size
Conditions: HEK293H PPARg-UAS-bla, beta-lactamase ratio, antagonist, 17 h; series mostly up to 62.6 µM; ratio activity, negative = inhibition: at the top concentration
Text: U.S. Tox21 Program National Center for Advancing Translational Sciences [NCATS] NIH Chemical Genomics Center [NCGC] U.S. Environmental Protection Agency [EPA] National Institutes of Environmental Health Sciences [NIEHS] National Toxicology Program [NTP] U.S. Food and Drug Administration [FDA] Tox21 Assay Overview: The peroxisome proliferator-activated receptors (PPARs) are lipid-activated transcription factors of the nuclear receptor superfamily with three distinct subtypes namely PPAR alpha, PPAR delta (also called PPAR beta) and PPAR gamma (PPARg). All these subtypes heterodimerize with Retinoid X receptor (RXR) and these heterodimers regulate transcription of various genes. PPAR-gamma receptor (glitazone receptor) is involved in the regulation of glucose and lipid metabolism. To identify the compounds that inhibit PPAR-gamma signaling, GeneBLAzer PPAR gamma UAS-bla HEK293H cell line (Invitrogen, Carlsbad, CA, USA) containing a beta-lactamase reporter gene under control of an Upstream Activator Sequence (UAS) was used to screen the Tox21 compound library.
Tox21 Assay Protocol Summary: PPARg-bla cells were dispensed at 3000 cells/6uL/well in 1536-well black wall/clear bottom plates using a Multidrop Combi (Thermo Fisher Scientific, Waltham, MA) dispenser. After the assay plates were incubated at 37C and 5% CO2 for 5 h, 23 nL of compounds dissolved in DMSO, positive controls or DMSO only was transferred to the assay plate by a Pintool station (Kalypsys, San Diego, CA). The assay plates were incubated at 37C for 17 h. After 1 uL of LiveBLAzerTM B/G FRET substrate was added using a Bioraptr Flying Reagent Dispenser (FRD) workstation (Beckman Coulter, Indianapolis, IN, USA), the plates were incubated at room temperature for 1 h, and fluorescence intensity was measured by an Envision plate reader (PerkinElmer, Shelton, CT).
Potency is read from the fitted curve at half-maximal effect.

Sequence of Peroxisome proliferator-activated receptor gamma (Homo sapiens) (P37231 whole entry, looked up): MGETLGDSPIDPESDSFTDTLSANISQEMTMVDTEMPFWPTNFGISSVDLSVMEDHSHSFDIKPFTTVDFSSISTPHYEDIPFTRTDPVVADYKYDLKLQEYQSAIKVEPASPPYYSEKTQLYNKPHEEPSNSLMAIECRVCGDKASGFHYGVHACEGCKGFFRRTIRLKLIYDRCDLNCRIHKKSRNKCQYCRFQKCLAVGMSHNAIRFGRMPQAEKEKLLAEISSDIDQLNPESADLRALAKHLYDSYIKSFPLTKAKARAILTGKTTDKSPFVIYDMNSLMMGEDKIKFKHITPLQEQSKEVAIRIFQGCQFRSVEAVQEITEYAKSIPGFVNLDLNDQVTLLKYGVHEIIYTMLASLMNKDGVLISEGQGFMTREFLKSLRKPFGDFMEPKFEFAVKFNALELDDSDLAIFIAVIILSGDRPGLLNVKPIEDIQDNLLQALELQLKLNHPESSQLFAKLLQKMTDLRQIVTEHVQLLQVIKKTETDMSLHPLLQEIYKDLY

Row | SMILES | Potency | ratio activity, negative = inhibition
1 | COCCl | inactive | 
2 | O=[N+]([O-])c1ccc(Oc2ccc(Cl)cc2Cl)cc1 |  | 10.6% (inactive)
3 | O=[N+]([O-])c1ccccc1 |  | -0.336% [at 81.1 µM] (inactive)
4 | CC(C)(Cl)Cl | inactive | 
5 | [N-]=[N+]=[N-] | inactive | 
6 | CCc1cccc(C)c1N(C(=O)CCl)C(C)COC (stereo not given) | 21.9 µM (active) | 
7 | Nc1ccc(Oc2ccc(N)cc2)cc1 | inactive | 
8 | C#CCN(C)[C@H](C)Cc1ccccc1 |  | 8.87% (inactive)
9 | Clc1cccc(Cl)c1Cl | inactive | 
10 | CC(C)NC(=O)N1CC(=O)N(c2cc(Cl)cc(Cl)c2)C1=O | inactive | 
11 | CCNc1nc(NC(C)C)nc(SC)n1 |  | -6.88% (inactive)
12 | CC(=O)C=C(C)C | inactive | 
13 | CCCCCOC(=O)c1ccccc1C(=O)OCCCCC |  | 6.71% (inactive)
14 | COC(=O)NS(=O)(=O)c1ccc(N)cc1 |  | -1.2% (inactive)
15 | O=C(O)c1ccccn1 | inactive | 
16 | O=[N+]([O-])c1ccc([As](=O)(O)O)cc1 | inactive | 
17 | O=NN1CCCCCCC1 | inactive | 
18 | C=C(C)CCl |  | -4.46% [at 5.95 µM] (inactive)
19 | Cc1[nH]c(=O)n(C(C)(C)C)c(=O)c1Cl |  | -1.14% (inactive)
20 | CCOP(=S)(OCC)SCCSCC | inactive | 

Row | SMILES | Potency | ratio activity, negative = inhibition
21 | O=c1ccc(=O)[nH][nH]1 | inactive | 
22 | CCCN(CCC)N=O |  | 0.14% (inactive)
23 | CC(C)(C)C(O)(CCc1ccc(Cl)cc1)Cn1cncn1 (stereo not given) |  | -41.1% [at 81.1 µM] (inactive)
24 | c1ccc(-c2ccccc2)cc1 | inactive | 
25 | O=Cc1cccc(Oc2ccccc2)c1 |  | 11.2% (inactive)
26 | CN(C)N=O |  | 8.82% (inactive)
27 | C1CC2OC2CC1C1CO1 (stereo not given) | inactive | 
28 | CC(C)(C)OOC(=O)c1ccccc1 | inactive | 
29 | O=c1[nH]c(=O)[nH]c(=O)[nH]1 | inactive | 
30 | O=S(=O)(c1ccc(O)cc1)c1ccc(O)cc1 |  | 1.34% [at 81.1 µM] (inactive)
31 | CC(Br)C(=O)O (stereo not given) |  | 8.27% (inactive)
32 | Cc1ccc(N)cc1N | inactive | 
33 | CCCCCCCCCl | inactive | 
34 | CN(C)CCO |  | -7.51% [at 81.1 µM] (inactive)
35 | O=c1n(Cl)c(=O)n(Cl)c(=O)n1Cl |  | 20% (inactive)
36 | Oc1ccccc1Cl | inactive | 
37 | CCC[CH2][Sn]([Cl])([Cl])[Cl] |  | -4.21% [at 81.1 µM] (inactive)
38 | c1ccc(OP(Oc2ccccc2)Oc2ccccc2)cc1 |  | 9.6% (inactive)
39 | CC(C)=C[C@@H]1[C@@H](C(=O)OCc2coc(Cc3ccccc3)c2)C1(C)C |  | 1.97% (inactive)
40 | CC1OC(C)OC(C)O1 (stereo not given) | inactive | 
